# Source: PubChem (National Center for Advancing Translational Sciences (NCATS))
# Mm-Cpn inhibitor – Inhibitors of TCP-1 ring complex (TRiC) of Methanococcus maripaludis (MmCpn): qHTS | Potency, µM (series often up to 76.9 µM), most hits filed as inhibitors | AID 504842, 2011 | hit rate 0.031% among 330,000 | purified Mm-Cpn ATPase, ADP Transcreener TR-FRET; also: nearly all actives have a fitted effect of over 80% in size
#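 ATPase read-out: TR-FRET ADP immunoassay (anti-ADP Eu cryptate vs ADP-d2), ex 320 nm, em 590/665 nm; signal drops as ADP forms. Enzyme 25 nM, ATP 10 uM, 30 min at 37°C after 10 min compound preincubation.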
# ASM inhibitor – Inhibitors of Secretory Acid Sphingomyelinase (S-ASM): qHTS; placental ASM, HMU-PC fluorogenic substrate, 60 min; hit rate 0.006% among 340,000; Potency, µM (series often up to 57.5 µM), usual class: inhibitors; Sphingomyelin phosphodiesterase (Homo sapiens), P17405; AID 504937, 2011
# Target sequence (P17405 47-631 limits assumed): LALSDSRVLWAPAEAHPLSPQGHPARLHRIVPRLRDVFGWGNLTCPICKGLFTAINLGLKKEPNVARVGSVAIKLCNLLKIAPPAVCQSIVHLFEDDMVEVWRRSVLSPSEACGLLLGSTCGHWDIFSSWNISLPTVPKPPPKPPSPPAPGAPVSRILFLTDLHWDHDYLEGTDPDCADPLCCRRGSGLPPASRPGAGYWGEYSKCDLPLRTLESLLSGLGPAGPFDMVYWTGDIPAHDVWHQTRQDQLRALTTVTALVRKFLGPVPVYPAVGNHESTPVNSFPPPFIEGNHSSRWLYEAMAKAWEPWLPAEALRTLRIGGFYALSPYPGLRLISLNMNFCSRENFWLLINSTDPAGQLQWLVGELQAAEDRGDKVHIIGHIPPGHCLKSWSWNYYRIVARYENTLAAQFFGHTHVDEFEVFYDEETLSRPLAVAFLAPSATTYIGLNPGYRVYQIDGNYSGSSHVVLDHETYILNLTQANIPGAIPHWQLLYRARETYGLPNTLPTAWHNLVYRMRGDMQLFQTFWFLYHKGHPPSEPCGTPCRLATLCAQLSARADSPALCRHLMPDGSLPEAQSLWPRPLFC
#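 qHTS format. ASM enzyme prepared from human placenta hydrolyses the fluorogenic substrate HMU-PC0 (9 uM final) over 60 min at 37 °C after a 10 min compound preincubation.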
# ALOX12 inh – Primary qHTS assay for inhibitors of human arachidonate 12S-lipoxygenase (ALOX12): Round 2; purified 12hLO, xylenol orange hydroperoxide absorbance; hit rate 1.1% among 580,000; AID 1671190, 2021; Potency, µM (highest dose often 108 µM), hits mostly inhibitors
#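 Hydroperoxide product was detected by ferrous iron/xylenol orange as the 573 to 405 nm absorbance ratio. Arachidonic acid at 40 uM (final) was turned over for 30 min at room temperature by 150 nM human 12hLO, pH 7.0 Hepes buffer, after 15 min compound preincubation.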
# CCT chaperon mod – High-Throughput Screening for Modulators of Cytosolic Chaperonin Activity; hit rate 0.3% among 360,000; purified chaperonin ATPase assay, HTRF ADP detection, 30 min; AID 651819, 2012; activity change, % (concentration not given with the values), hits read low; in the data active = activity change below about -30%
#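 TRiC (40 or 20 nM final, by batch activity) in 30 mM Tris pH 7.4, 100 mM KCl, 5 mM MgCl2, 1 mM DTT was treated with compound at 76 uM single dose, then 10 uM ATP, 30 min at 37 °C. ADP was read by HTRF Transcreener.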
# PINK1 expr mod – A Quantitative High throughput Screen to Identify Chemical Modulators of PINK1 Expression; hit rate 0.2% among 410,000; Potency, µM (series often up to 76.6 µM), hits mostly activators; PINK1 immunofluorescence, high-content cytometry, 24 h; active = well fitted activation curve with a large enough effect; inconclusive = small, poorly fitted or top-dose-only effect; cell line not stated here; also: nearly all actives have a fitted effect of over 65% in size
#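 Readout is PINK1 immunofluorescence, quantified alongside mitochondrial, cell and nuclear markers by laser-scanning microplate cytometry. Cells from a stable line were exposed to compound titrations (5 concentrations) for 24 hours, with CCCP controls.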
# p53 reactivator – qHTS assay for re-activators of p53 using a Luc reporter. H1299 p53-A138V BP100-luciferase reporter, luminescence, 24 h. Potency, µM (series often up to 92.2 µM), usual class: activators. hit rate 0.063% among 320,000. AID 504706, 2011; also: nearly all actives have a fitted effect of over 45% in size
#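 H1299 (p53-null), stable ts p53-A138V + BP100-Luc; 1000 cells/well, Opti-MEM/10% FBS; cpd 4 pt, 1:5; 24 h, 37 deg C, 5% CO2; detection reagent 10 min RT; luminescence.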
# Numbers stand for hits; – = inactive; ? = inconclusive; · = no result given; ! = not confirmed by another sample; [ ] = dose if it differs, or a comment. Compounds with a hit are over-represented: about 1.4% of the library has one in this group of screens. Unless noted, calls follow the shape of the dose curve; as a rule, active = well fitted curve in the direction sought with a large enough effect; inconclusive = small, poorly fitted or top-dose-only effect, or another doubt; inactive = no such curve, though single readings can be large; an effect the other way counts as inactive or inconclusive.
SMILES,Mm-Cpn inhibitor,ASM inhibitor,ALOX12 inh,CCT chaperon mod,PINK1 expr mod,p53 reactivator
CCNC(=S)Nc1ccc(OCc2nc3ccccc3s2)cc1,–,–,45µM,–,–,?
N#Cc1ccsc1NC(=O)c1cccc([N+](=O)[O-])c1,–,–,–,–,–,–
COc1ccc(/C=C(/C#N)C(=O)c2c(Cl)cccc2Cl)cc1,·,·,6.3µM,·,·,·
COc1cc(NC(=S)Nc2cccc(C)n2)cc(OC)c1OC,–,–,–,–,–,–
CCCCCCC1CCC(C(=O)Oc2ccc(OCC)cc2)CC1 (configuration not stated),·,·,–,·,·,·
CCc1nnc(NS(=O)(=O)c2ccc(NC(=S)NC(=O)c3ccc(OC)c(OC)c3)cc2)s1,–,–,8.9µM,–,–,–
CC1(C)CC(NC(=S)Nc2ccccc2)CC(C)(CNC(=S)Nc2ccccc2)C1 (configuration not stated),·,·,28µM,·,·,·
CCn1c(Oc2cccc(Br)c2)nc2c1c(=O)n(C)c(=O)n2C,–,–,–,-44,–,–
Cc1cccc(OCc2nc(C#N)c(N3CCOCC3)o2)c1,·,·,–,·,·,·
Nc1c(N)c2ccccc2oc1=O,–,–,–,–,·,–
S=c1[nH]nc(-c2ccc(Cl)cc2)n1/N=C/c1ccco1,–,–,?,–,–,–
O=C(O)c1cc(C(=O)O)cc(-c2ccc(/C=c3/sc4nc5ccccc5n4c3=O)o2)c1,–,–,·,–,?,–
COc1cc2ccccc2cc1C(=O)Nc1ccccc1N1CCN(C(C)=O)CC1,·,·,–,·,·,·
CN(Cc1ccccc1)Cc1c(O)ccc2ccccc12,–,–,0.794µM,–,–,·
Cc1ccc(CNC(=O)CC2Nc3c4ccccc4nc(=S)n3C2=O)cc1 (configuration not stated),–,·,–,·,·,–
NC(=O)c1ccccc1NCC(=O)Nc1ccc(OC(F)(F)F)cc1,·,·,–,·,·,·
C=CCOc1c(Cl)cc(CNc2ccc(C)c(Cl)c2)cc1OC,–,·,·,·,·,–
COc1ccc(OC)c(NC(=O)Cc2sc(C)nc2-c2cccs2)c1,·,·,–,·,·,·
Cc1cccc(OCc2nc(C#N)c(N3CCCC3)o2)c1,–,–,–,-30,–,–
S=C1NC2=C(CCc3ccccc32)C(c2ccc(Cl)cc2)N1 (configuration not stated),·,·,28µM,·,·,·
Cc1cc(C)c(NC(=O)CN(C)CC(=O)N(C)CC(=O)Nc2c(Cl)cccc2Cl)c(C)c1,–,–,–,-57,–,–
O=C(Nc1ccc(-c2nc3ccccc3s2)cc1)C1CCN(C(=O)c2cccs2)CC1,·,·,–,·,·,·
CC(=O)Nc1ccc(NC(=O)C(C)N2CCN(S(=O)(=O)c3ccc(C)cc3)CC2)cc1 (configuration not stated),–,–,–,–,–,–
O=C1c2cccc([N+](=O)[O-])c2C(=O)N1c1cccnc1,–,–,–,–,–,–
O=C1c2ccccc2C(=O)N1c1cccnc1,·,–,–,-43.6,–,·
SMILES,Mm-Cpn inhibitor,ASM inhibitor,ALOX12 inh,CCT chaperon mod,PINK1 expr mod,p53 reactivator
CCOC(=O)C1(C)/C(=N/Nc2ccc(Cl)cc2)C(=O)C(=O)N1c1ccccc1 (configuration not stated),–,–,?,–,–,–
CCNC(=O)NC(=O)CNc1ccccc1N(C)Cc1ccccc1,·,·,7.1µM,·,·,·
CC(C)(C)c1nnc(NC(=O)CS(=O)(=O)Cc2ccccc2)s1,–,–,39.8µM!,–,–,–
Cc1cc(O)c2c(C)c(CC(=O)NCCc3cccc(F)c3)c(=O)oc2c1,·,·,28µM,·,·,·
Cc1ccc(C(=O)C2=C(O)C(=O)N(c3ncccn3)C2c2ccc(F)cc2)o1 (configuration not stated),–,–,–,–,–,–
Cc1c(C(c2cccc([N+](=O)[O-])c2O)c2c(C)n(C)n(-c3ccccc3)c2=O)c(=O)n(-c2ccccc2)n1C,–,–,–,–,–,–
COc1cccc(C(=O)N2CCC3(CC2)NC(=O)N(c2cccc(F)c2)N3)c1,·,·,2µM,·,·,·
CCC(C)c1ccc(O)c(NC(=S)NC(=O)c2cccs2)c1 (configuration not stated),·,·,22µM,–,–,·
COc1ccc(S(=O)(=O)N2N=C(c3ccc(NS(C)(=O)=O)cc3)CC2c2ccco2)cc1 (configuration not stated),–,–,–,–,–,–
Cn1ncc2c(-c3ccc([S+](C)(=O)[O-])cc3)cc(C(=O)NCc3ccc(F)cc3)nc21,·,·,–[6.33 µM],·,·,·
Cc1ccc2c(Cl)cc(Cl)c(OCC(=O)NC(=O)NC(C)(C)C)c2n1,·,·,–,·,·,·
CC(Oc1ccc(Br)cc1)C(=O)N1CCN(c2nccs2)CC1 (configuration not stated),·,·,–,·,·,·
CCc1ccc(OCC(=O)NNC(=S)NC(=O)C2CCCCC2)c(Br)c1,–,–,7.9µM,–,–,?
O=C(NCc1cccc(Cl)c1)C(=O)Nc1cccc2[nH]ccc12,·,·,–,·,·,·
CC(C)N(C(=O)[C@H]1CC(CC(=O)NCc2ccco2)C(=O)N2CCc3c([nH]c4ccccc34)[C@]12C)C(C)C (some centres not stated),–,–,–,–,–,–
COc1nc(-c2ccccc2)ccc1-c1noc(-c2ccco2)n1,–,–,20µM,–,–,?
O=C(NC1CCCc2c1[nH]c1ccccc21)c1n[nH]c2c1CCC2 (configuration not stated),·,·,–,·,·,·
CC(C)CN1CCC(Oc2cccc(C(=O)NCCc3ccccc3)c2)CC1,–,–,–,–,–,40µM
Cc1ccccc1-n1nnnc1SCC(=O)c1ccc(Br)s1,·,·,25µM,·,·,·
CCN1C(=O)S/C(=C/c2cn(C(C)C)c3ccccc23)C1=O,·,·,–,·,·,·
O=C(C1CCCC1)N(Cc1ccc2cc[nH]c2c1)C1CC1,·,·,–,·,·,·
COc1ccc(C(C#N)=C2C=C(Cl)C(=NO)C=C2Cl)cc1,·,·,?,–,–,·
CC(NC(=O)c1ccc2c(c1)NC(=O)CCS2)c1ccncc1 (configuration not stated),·,·,8.9µM,·,·,·
Cc1cc(C)nc(NC(=NCc2ccc3c(c2)OCO3)NC(=O)Nc2ccccc2)n1,·,–,–,–,14µM,·
CCN(c1ccc(OC)cc1)S(=O)(=O)c1ccc2[nH]c3c(c2c1)CCCCC3,·,·,–,·,25µM,·
COc1cccc(C(=O)Nc2cccc(NC(=O)c3ccccc3Cl)c2)c1,–,–,–,–,–,·
O=C(NCCSCc1cccs1)C1CCCC1,·,·,–,·,·,·
